Screening results from PubChem.
IP6K1 inhibitor: IP6K1 kinase inhibition | IP6K1 kinase, ADP-Glo luminescence, 2 h; stronger effect = lower value | activity change, % (series mostly up to about 58 µM) | AID 1645851 | actives 0.81% (n = 140,000) | Q92551; in the data active = activity change below about -25%; also: % is scaled to controls: 0 for no effect and ±100 for the full control effect
Target sequence (Q92551 whole entry, looked up): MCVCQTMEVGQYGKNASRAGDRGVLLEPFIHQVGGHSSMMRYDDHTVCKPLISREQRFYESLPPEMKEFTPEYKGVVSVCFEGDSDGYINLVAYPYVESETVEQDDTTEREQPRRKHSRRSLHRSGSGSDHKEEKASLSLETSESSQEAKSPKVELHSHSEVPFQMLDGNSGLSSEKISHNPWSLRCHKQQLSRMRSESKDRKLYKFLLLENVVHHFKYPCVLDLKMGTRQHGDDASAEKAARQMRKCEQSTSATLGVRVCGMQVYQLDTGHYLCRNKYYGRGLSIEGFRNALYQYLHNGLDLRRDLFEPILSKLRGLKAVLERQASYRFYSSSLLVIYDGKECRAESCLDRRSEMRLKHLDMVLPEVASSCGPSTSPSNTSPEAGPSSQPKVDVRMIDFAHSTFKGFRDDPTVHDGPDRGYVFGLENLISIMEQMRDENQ
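ADP-Glo luminescence measures ADP made by human IP6K1 during a 2 h RT reaction with ATP/IP6 (mix at 1.3 mM/130 uM); top library doses 57.5 and 19.1 uM final.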
KDM5B inhibitor: blocks human KDM5B histone demethylase activity | Potency, µM (series often up to 57.7 µM), hits mostly inhibitors | KDM5B demethylase, FDH-coupled NADH fluorescence (FDH is formaldehyde dehydrogenase) | Q9UGL1 | actives 2.6% (n = 220,000) | AID 1347165; active = well fitted inhibition curve with a large enough effect; inconclusive = small, poorly fitted or top-dose-only effect; inactive = no such curve, though single readings can be large or run the other way; also: potency is read from the fitted curve at half-maximal effect; 0% is about no effect; nearly all actives have a fitted effect of over 70% in size
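KDM5BΔAP (200 nM final) in 50 mM HEPES pH 7.5, 0.01% Tween-20 was preincubated 10 min at RT with compound over a concentration range. Substrate mix (H3K4me3 12.5 µM, α-KG 25 µM, Fe²⁺, ascorbate, NAD⁺, FDH) was added, and NADH fluorescence change over 30 min gave dose-response curves.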
Active calls of the source: *; i = inactive; ? = inconclusive; · = not tested or not shown; ! = a repeat was not active. Only some compounds are listed: those with a hit (about 2.7% of all), similar ones and a draw of the others.

SMILES	IP6K1 inhibitor	KDM5B inhibitor
Cc1ccc(S(=O)(=O)N2CCCC(CCC(=O)N3CCCCC3)C2)cc1 (stereo unspecified)	0	i
CCOc1ccccc1CN1CCN(C(=O)c2ccccn2)CC1CCO (stereo unspecified)	-3	20µM*
c1cn(-c2ccc(OCC3CCCO3)cc2)c(-c2cc3n(n2)CCNC3)n1 (stereo unspecified)	-3	?
Cc1ccc(C(=O)N2CCN(c3oc(-c4cccs4)nc3C#N)CC2)cc1	·	i
Cc1ccc(NS(=O)(=O)c2ccc(N/N=C/c3ccc([N+](=O)[O-])o3)c([N+](=O)[O-])c2)c(C)c1	·	i
COCCNC(=O)c1ccc2c(c1)N(C)C(CC(=O)NC(C)(C)CO)CO2 (stereo unspecified)	2	32µM*
O=C(NCc1cccc(F)c1)C1CCN(c2nccc(Nc3ccccc3Cl)n2)CC1	-1	·
CC(C)c1ccc(NC(=O)C2CC(=O)NC(N3CCN(c4ccccc4)CC3)=N2)cc1 (stereo unspecified)	·	i
CC(=O)Nc1ccc(-c2csc(NC(=O)c3nn(C(C)C)c(=O)c4ccccc34)n2)cc1	·	i
O=C(Nc1ccccc1)N1CCc2c(c3ccccc3n2CC2CC2)C1	-2	32µM*
CC1(CCCCc2ccccc2)COc2ccc(C(=O)NCCc3cnc[nH]3)cc2N1 (stereo unspecified)	-4	32µM*
COc1ccc(CC(=O)NC2CCN(c3nnc4cccc(C)n34)CC2)cc1	18	28µM*
COc1ccccc1NC(=O)c1ccc(NC(=O)COC(=O)c2cc(C)nc3ccccc23)cc1	·	i
O=C(N[C@H](c1cccs1)C1CC(O)C1)c1ccc(N2CCOCC2)cc1 (stereo partly specified)	12	i
COc1ccc(-c2nc(S(=O)(=O)c3ccc(C)cc3)c(N3CCCCC3)o2)cc1	-2	?
COc1ccc(-c2ccc3nc(-c4ccc(F)c(F)c4)oc3c2)c(OC)c1OC	0	i
COc1ccc([S+](=O)([O-])c2nnn3c2nc(NCc2ccncc2)c2ccccc23)cc1	8	?
CC1Cc2cc(C(=O)c3cc4cc(Br)ccc4o3)ccc2N1S(C)(=O)=O (stereo unspecified)	·	i
CN(C(=O)CCn1nc(-c2ccc(Cl)cc2)c2ccccc2c1=O)c1ccccc1	·	i
O=C(NCC1CC1)c1cn2cc(-c3ccccc3)sc2n1	-6	·
COc1ccc(CCNC(=O)Nc2cccc(CN3CCOC3=O)c2)cc1OC	·	i
CNC(=O)c1cc(C2CC2)nc2c1c(C1CCN(C(=O)Nc3ccc(Cl)cc3)C1)nn2C (stereo unspecified)	-1	·
CCOc1ccccc1CN1CCN(c2nccc(OC)n2)CC1CCO (stereo unspecified)	8	?
CCCCN(CC)CCNC(=O)Cn1c(C)c(C(=O)OCC)c(C)c1-c1ccccc1	·	i
CCOC(=O)c1ccc(NC(=O)Cn2c(N3CCN(c4ccccc4)CC3)nc(C)cc2=O)cc1	15	?
SMILES	IP6K1 inhibitor	KDM5B inhibitor
COc1ccc(-c2c(C(=O)Nc3cccc(Cl)c3)nc3sccn23)cc1	12	·
C#CCNC(=O)c1nc(-c2ccc(Cl)cc2)c2cnccn12	0	40µM*
Cc1ccc(-c2cccc(CN3CCCC(NC(=O)Nc4ccccc4F)C3)c2)cc1Cl (stereo unspecified)	-1	·
O=C(CCC(=O)N1CC=C(c2c[nH]c3ncccc23)CC1)c1ccc(F)cc1	·	i
Cc1noc(C)c1CO[C@@H]1COCC[C@H]1NC(=O)c1cccc(=O)[nH]1	21	18µM*
CN(C)C(=O)c1ccn2cncc2c1	5	35µM*
CN(C)c1ccc(-c2nnc([C@H]3CCN(CC4CC4)C3)o2)cc1	5	32µM*
c1nc2nc(Nc3ccc(N4CCOCC4)cc3)nc(NC3CCCCC3)c2[nH]1	-41*	·
COc1ccc(-c2cc3c(=O)n(CCNC(=O)c4ccc(F)cc4)ccn3n2)cc1	-1	?
COC[C@@H]1CN(c2ncccn2)C[C@H]1C(=O)N(C)Cc1ccco1	17	18µM*
CCNc1ncnc2sc3c(c12)CCN(Cc1ccc[nH]1)C3	-3	28µM*
CCN(Cc1ccncc1)C(=O)C(C)C	·	i
O=C(Nc1ccc(Cl)cc1)c1nc2c(o1)CCN(CC1CCCC1)CC2	-2	?
COc1ccc(OC)c(NC(=O)C2CC(=O)N(c3n[nH]c4cccc(F)c34)C2)c1 (stereo unspecified)	-2	32µM*
c1cnc2nc(C3CCCN3)[nH]c2c1 (stereo unspecified)	22	13µM*!
COc1ccc(CN2CCOc3nc(-c4cc5ccccc5o4)ncc3C2=O)cc1	-1	32µM*
CCCCCNC(=O)c1ccc2c(c1)nc(C)n2-c1cccc(C)c1	4	i
Cc1[nH]cnc1CN1CCc2nc(C(=O)NCCOc3ccccc3)oc2CC1	5	i
COc1cc(OC)c(C(=O)OCC(=O)Nc2c(C(C)C)cccc2C(C)C)cc1OC	·	i
CCc1noc(-c2cccn3c(CNC(=O)c4ccc(Cl)cc4)nnc23)n1	9	?
COc1cc(OC)c(NC(=O)NC(C(=O)N2CCc3ccccc32)C(C)C)cc1Cl (stereo unspecified)	·	i
Cc1ccc(-c2ccc3nnc(CNC(=O)c4ccc(C)cc4C)n3n2)cc1	-2	13µM*
COc1ccc(C(=O)NC2CCN(c3cc(-c4ccc(OC)cc4)[nH]n3)C2)cc1 (stereo unspecified)	9	?
Cc1ccc(C(=O)N[C@H]2CO[C@H]3[C@@H]2OC[C@@H]3Nc2nccc(-c3cccs3)n2)cc1	-7	?
CN(C)C[C@@H]1CN(Cc2ccccn2)C[C@H]1NC(=O)c1ccc(Cl)cc1	19	i
SMILES	IP6K1 inhibitor	KDM5B inhibitor
CCCOc1nccnc1NC1CCN(C(=O)NCC)CC1	3	28µM*
O=C(c1cc(-c2ccccc2F)cc2c1OCCN2Cc1cccnc1)N1CCCC1	-16	?
Cc1ccc(F)c(OC2(C(=O)O)CCN(c3cnc4ccccc4n3)CC2)c1	-1	20µM*
C[S+](=O)([O-])c1ccc(-c2nc(C(=O)N3CCN(c4ncccn4)CC3)n3ccccc23)cc1	-4	?
COc1ccc(-c2ccc3nnc(CNC(=O)Cc4cccc(F)c4)n3n2)cc1	2	?
CC(C)Oc1ccc2c(NC(=O)C3CCOC3)nn(Cc3ccccc3)c2c1 (stereo unspecified)	5	i
CN(CCC(O)c1ccccc1)C(=O)c1ccc2oc(-c3cccc(F)c3)nc2c1 (stereo unspecified)	1	22µM*
Cn1ccc(NC(=O)C2(C)CCc3cnc(NCc4ccccc4)nc32)n1 (stereo unspecified)	-3	35µM*
COc1ccc(NC(=O)N2CCc3c(nc4cc(-c5ccccc5)[nH]n4c3=O)C2)c(OC)c1	22	?
Cc1noc(-c2cn(C3CCN(C(=O)c4cccc5[nH]ccc45)CC3)nn2)n1	17	?
O=C(O)c1ccc(CN2CCC[C@H]2c2nc(-c3ccc(-c4cncnc4)nc3)no2)cc1	19	i
COc1ccc(C2Cn3nnc(-c4noc(-c5ccc(C)s5)n4)c3CO2)cc1 (stereo unspecified)	-5	?
Cn1cnc2c1c(=O)n(CCCn1nnc(-c3ccccc3)n1)c(=O)n2C	·	i
Cn1c(N2CCCCC2)nc2c1c(=O)n(Cc1cccc(Cl)c1)c(=O)n2C	·	i
Cc1cc(C)c(S(=O)(=O)c2nnn3c2nc(NCCCOC(C)C)c2ccccc23)c(C)c1	10	i
CN(Cc1ccccc1C(F)(F)F)C(=O)Cc1cccc(Cl)c1	1	i
OCC1CN(c2ccncn2)CC12CCN(Cc1ccc(F)c(F)c1)CC2 (stereo unspecified)	9	i
CC(C)OC(=O)CC(NC(=O)c1cccc(CS(C)(=O)=O)c1)c1ccccc1 (stereo unspecified)	·	i
Cc1cc(C)c2oc(=O)cc(CN3CCN(CCO)CC3)c2c1	·	i
CCc1ccccc1NC(=O)c1cc2c(N3CCSCC3)nc(C)cn2n1	-18	28µM*
COc1ccc(CN2CCOc3nc(-c4cccc(NC(C)=O)c4)ncc3C2=O)cc1	4	?
